Screening results as filed in PubChem.
S16 F2sN tox = cytotoxicity in S16 Pmp22-F2sN Schwann cells. 43,000 tested, 0.48% active. S16 Pmp22-F2sN Schwann cells viability, CellTiter-Glo, 24 h. Potency, µM (doses to about 57.5 µM), without a hit: at the top dose activity change, negative = cytotoxicity, most hits filed as cytotoxic. AID 1508642; further: potency means the concentration at half of the fitted maximal effect; on the % scale 0 is the no-effect control and ±100 the full control effect; nearly all actives have a fitted effect of over 65% in size
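Used to flag compounds lowering reporter output through toxicity, this quantitative HTS measures ATP-based CellTiter-Glo luminescence in S16 Pmp22-F2sN Schwann cells after 24 h compound exposure at 37C.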
p53null 32C tox = selectivity test: cytotoxicity in p53 null cells, permissive temperature | H1299-neo p53 null cells, ATP luminescence, 24 h, 32C | Potency, µM (series often up to 46.1 µM), for the others: at the top dose activity change, negative = cytotoxicity, actives largely listed as cytotoxic | 55,000 tested, 0.62% active;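 further: potency means the concentration at half of the fitted maximal effect; 0% = DMSO only and -100% = full killing by 100 µM tamoxifen; nearly all actives have a fitted effect of over 55% in size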
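Overnight 37C seeding (600 cells/well) of H1299-neo preceded a 24 hr, 32C exposure to compounds up to 46 uM. ATP levels, read by luminescence after 20 min at RT, indicated surviving cells.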
p53null 39C kill = p53 null cell cytotoxicity, nonpermissive temperature; H1299 p53-null (neo) cells, 39C, ATPlite viability, 24 h; Potency, µM (doses to about 46.1 µM), without a hit: at the highest dose activity, negative = cell killing, most hits filed as cytotoxic; 55,000 tested, 0.97% active;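 further: potency means the concentration at half of the fitted maximal effect; 0% = DMSO only and -100% = full killing by 100 µM tamoxifen; nearly all actives have a fitted effect of over 50% in size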
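Temperature-shift cytotoxicity format: compound titrations on p53-null or A138V-expressing H1299 cells held 24 hr at 39C, cell ATP then measured, AC50 from Hill model.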
mTORC1 inh = inhibitors of mTORC1 signaling in Tsc2-/- p53-/- MEF cells. Tsc2-/- p53-/- MEF, phospho-rpS6 immunofluorescence/PI, 24 h. Potency, µM (doses to about 38.3 µM), inactives show at the highest dose activity change, negative = inhibition, usual class: inhibitors. 44,000 tested, 0.78% active;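 further: potency means the concentration at half of the fitted maximal effect; plate controls were DMSO for no effect and rapamycin for full effect; nearly all actives have a fitted effect of over 50% in size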
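Plate MEFs (Tsc2-/-, p53-/-, empty vector) in DMEM/10% FBS; after 24 h add compound, incubate 24 h at 37 degree Celsius; fix in PFA/TX-100, block, stain phospho-rpS6 and 10 uM PI; scan at 488 nm; report % positive cells.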
OvCa metastasis = inhibitors of ovarian cancer cell adhesion and invasion in omental model. 46,000 tested, 0.1% active. SKOV3ip1-GFP adhesion/invasion on 3D omental model, fluorescence. AID 1963576. Potency, µM (doses to about 45.8 µM), for inactives: at the highest dose activity change, negative = inhibition, usual class: inhibitors;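 further: potency means the concentration at half of the fitted maximal effect; plate controls were DMSO wells for no effect and tomatine positive control wells for full effect; nearly all actives have a fitted effect of over 65% in size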
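Primary human omental fibroblast/mesothelial 3D culture pre-formed 48 h. SKOV3ip1-GFP cells added with compounds (0.36-46 umol/L), incubated 2 h RT/16 h 37 C, fixed; GFP cells quantified at 488/509 nm.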
PMP22 txn prim = modulates PMP22 transcription in S16 Schwann cells. AID 1508649. Potency, µM (titrated, usually from 57.5 µM), inactives show top-dose activity change, negative = inhibition, most hits filed as inhibitors. 43,000 tested, 2% active. S16 Pmp22-F2sN Schwann cells (luciferase reporters placed in the Pmp22 gene), FLuc/NLuc coincidence luminescence, 24 h; active means clear falling dose curves in both reporters; inconclusive means both reporters move, but less clearly or upward; inactive means either reporter flat; the % is the NLuc reporter signal; further: potency means the concentration at half of the fitted maximal effect; on the % scale 0 is the no-effect control and ±100 the full control effect
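Rat S16 Pmp22-F2sN cells, 500-1,000/well in phenol red-free DMEM + 10% FBS, compound-treated 24 h (37C, 5% CO2). Luminescence: FLuc read, Stop&Glo added, NLuc read.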
NLuc sat counter = inhibits NanoLuc at saturating substrate, PMP22 counter-screen; shares compounds with PMP22 txn prim; Secreted NLuc enzyme (filtered S16 cell medium), Nano-Glo luminescence; Potency, µM (series often up to 57.5 µM), for the others: at the top dose activity change, negative = inhibition, usual class: inhibitors; 690 tested, 4% active; AID 1508638; further: potency means the concentration at half of the fitted maximal effect; on the % scale 0 is the no-effect control and ±100 the full control effect
NLuc Km ctr = NanoLuc inhibition at Km substrate, PMP22 artifact check; AID 1508639; secreted NLuc enzyme, coelenterazine luminescence, Km conditions; 690 tested, 5% active; shares compounds with PMP22 txn prim; Potency, µM (series often up to 57.5 µM), without a hit: top-dose activity change, negative = inhibition, usual class: inhibitors; further: potency means the concentration at half of the fitted maximal effect; on the % scale 0 is the no-effect control and ±100 the full control effect
FLuc ctr PMP22 = inhibits firefly luciferase, PMP22 counter-screen | shares compounds with PMP22 txn prim | purified P. pyralis FLuc, luminescence, 10 min | Potency, µM (highest dose often 57.5 µM), inactives show top-dose activity, negative = inhibition, actives largely listed as inhibitors | 690 tested, under 10 active | AID 1508640; further: % of control where 0% means no effect
Target sequence (P08659 whole entry, looked up): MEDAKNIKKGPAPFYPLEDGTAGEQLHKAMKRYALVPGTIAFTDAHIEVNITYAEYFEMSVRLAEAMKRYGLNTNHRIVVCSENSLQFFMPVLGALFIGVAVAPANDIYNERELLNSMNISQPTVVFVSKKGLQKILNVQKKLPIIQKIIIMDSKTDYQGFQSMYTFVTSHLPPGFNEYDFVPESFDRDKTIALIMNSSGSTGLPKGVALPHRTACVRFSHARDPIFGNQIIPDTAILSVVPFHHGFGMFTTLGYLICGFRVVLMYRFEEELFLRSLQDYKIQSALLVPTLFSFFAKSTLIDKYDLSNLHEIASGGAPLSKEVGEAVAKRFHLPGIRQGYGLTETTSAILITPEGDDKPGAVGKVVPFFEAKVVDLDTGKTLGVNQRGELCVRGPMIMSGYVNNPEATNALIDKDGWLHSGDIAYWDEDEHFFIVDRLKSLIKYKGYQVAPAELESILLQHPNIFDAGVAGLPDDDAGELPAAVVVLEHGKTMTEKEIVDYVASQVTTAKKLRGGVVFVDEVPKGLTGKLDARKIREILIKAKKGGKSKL
S16 F2sN tox cnf = S16 Schwann cell cytotoxicity, confirmatory. shares compounds with PMP22 txn prim. S16 Schwann cells viability, CellTiter-Glo ATP luminescence, 24 h. Potency, µM (top dose mostly 57.5 µM), for the others: at the highest dose activity change, negative = viability loss, actives largely listed as cytotoxic. 690 tested, 7% active; further: potency means the concentration at half of the fitted maximal effect; on the % scale 0 is the no-effect control and ±100 the full control effect
PMP22 txn cnf = confirmation of modulators of PMP22 gene transcription in S16 cells. shares compounds with PMP22 txn prim. S16 Schwann cells Pmp22-F2sN, dual luciferase, 24 h. Potency, µM (titrated, usually from 57.5 µM), inactives show top-dose activity change, negative = inhibition, hits mostly inhibitors. 690 tested, 22% active. AID 1508646; active means clear falling dose curves in both reporters; inconclusive means both reporters move, but less clearly or upward; inactive means either reporter flat; the % is the FLuc reporter signal; further: potency means the concentration at half of the fitted maximal effect
Active calls of the source: *; [ ] = remark or other dose. Compounds with a hit are over-represented: about 3% of the library has one in this group of screens. Unless noted, the call rests on the fitted dose curve; in most records, active means well fitted curve in the direction sought with a large enough effect; inconclusive means small, poorly fitted or top-dose-only effect, or another doubt; inactive means no such curve, though single readings can be large; an effect the other way counts as inactive or inconclusive.

O=C(Nc1ccccc1)Nc1ccc(-c2ccc(C(=O)[C@H]3CCC[C@H]3C(=O)O)cc2)cc1 was read as OvCa metastasis -7%.
Screening CCOc1ccc(-n2c(SCC(=O)NC3CCCCC3)nc3c([nH]c4ccccc43)c2=O)cc1 returned S16 F2sN tox 7%, p53null 32C tox 5%, p53null 39C kill 80%, mTORC1 inh 2%, OvCa metastasis -6% and PMP22 txn prim -4%.
Screening Cc1nnc(NC(=O)CSc2nc3c([nH]c4ccccc43)c(=O)n2-c2ccccc2)s1 returned S16 F2sN tox 21%, p53null 32C tox 0%, p53null 39C kill 7%, mTORC1 inh 0%, OvCa metastasis 5% and PMP22 txn prim inconclusive.
O=C(Nc1cccc(-c2nc3ccccc3o2)c1)C(F)(F)F was read as S16 F2sN tox inconclusive, p53null 32C tox inconclusive, p53null 39C kill -23%, mTORC1 inh -1%, OvCa metastasis inconclusive, PMP22 txn prim 8µM*, NLuc sat counter inconclusive, NLuc Km ctr inconclusive, FLuc ctr PMP22 inconclusive, S16 F2sN tox cnf 21% and PMP22 txn cnf inconclusive.
Screening Cc1c2cnn(CC(=O)NCc3ccccc3)c(=O)c2c(C)n1Cc1cccc(Cl)c1 returned S16 F2sN tox -13%, p53null 32C tox 8%, p53null 39C kill inconclusive, mTORC1 inh inconclusive, OvCa metastasis 0%, PMP22 txn prim 13µM*, NLuc sat counter -12%, NLuc Km ctr -1%, FLuc ctr PMP22 -4%, S16 F2sN tox cnf -10% and PMP22 txn cnf inconclusive.
For O=C(N[C@@H](c1ccccc1)[C@@H]1CCCCN1)c1cccc(C(F)(F)F)c1Cl the results were OvCa metastasis 4%.
For CC(C)c1onc(-c2c(Cl)cccc2Cl)c1COc1ccc(C=Cc2cccc(C(=O)O)c2)c(Cl)c1 the results were OvCa metastasis 26%.
Screening CC1=Nc2cc(C(=O)NCCc3ccccc3)ccc2Sc2c(C)ccc(C)c21 returned S16 F2sN tox -3%, p53null 32C tox 15%, p53null 39C kill inconclusive, mTORC1 inh -13%, OvCa metastasis 2%, PMP22 txn prim 2.7µM*, NLuc sat counter -5%, NLuc Km ctr 4%, FLuc ctr PMP22 -11%, S16 F2sN tox cnf inconclusive and PMP22 txn cnf inconclusive.
COc1ccccc1CNc1nc2c(S(=O)(=O)c3ccc(C)c(C)c3)nnn2c2ccc(Cl)cc12 was read as S16 F2sN tox 2%, p53null 32C tox -5%, p53null 39C kill -1%, mTORC1 inh 0%, OvCa metastasis 5%, PMP22 txn prim 6.3µM*, NLuc sat counter -1%, NLuc Km ctr -1%, FLuc ctr PMP22 -2%, S16 F2sN tox cnf 22µM* and PMP22 txn cnf 7.7µM*.
`Fc1ccccc1Cc1cn2cc(-c3ccc(Cl)cc3)nc2s1` gave S16 F2sN tox 14%, p53null 32C tox inconclusive, p53null 39C kill inconclusive, mTORC1 inh 0%, OvCa metastasis inactive and PMP22 txn prim -10%.
`COc1ccc(CN2CCN(Cc3cc(=O)oc4cc(C)ccc34)CC2)c(OC)c1OC` gave S16 F2sN tox inconclusive, p53null 32C tox -11%, p53null 39C kill inconclusive, mTORC1 inh inconclusive, OvCa metastasis inactive, PMP22 txn prim 17µM*, NLuc sat counter -15%, NLuc Km ctr 5%, FLuc ctr PMP22 3%, S16 F2sN tox cnf -28% and PMP22 txn cnf -21%.
Screening NC(=O)c1ncn([C@@H]2O[C@H](CO)[C@@H](O)[C@@H]2O)c1N returned OvCa metastasis -15%.
Cc1cc(Nc2sc(C(=O)c3ccc(F)cc3)c(N)c2C(=O)Nc2ccc(F)cc2)ccc1Cl was read as S16 F2sN tox inconclusive, p53null 32C tox 1%, p53null 39C kill 4%, mTORC1 inh -11%, OvCa metastasis inconclusive, PMP22 txn prim 6.3µM*, NLuc sat counter -19%, NLuc Km ctr inconclusive, FLuc ctr PMP22 3%, S16 F2sN tox cnf inconclusive and PMP22 txn cnf 6.1µM*.
Screening COc1cc([C@H]2Oc3cc([C@H]4Oc5cc(O)cc(O)c5C(=O)[C@H]4O)ccc3O[C@H]2CO)ccc1O returned OvCa metastasis 16%.
`O=C(CSc1nc2c([nH]c3ccccc32)c(=O)n1-c1ccc(Cl)cc1)NC1CCCCC1` gave S16 F2sN tox inconclusive, p53null 32C tox -25%, p53null 39C kill 22%, mTORC1 inh -1%, OvCa metastasis 7%, PMP22 txn prim 13µM*, NLuc sat counter -4%, NLuc Km ctr 12%, FLuc ctr PMP22 -4%, S16 F2sN tox cnf inconclusive and PMP22 txn cnf 17µM*.
`O=C(N/N=C/c1cccs1)c1ccc(NC(=O)c2ccccc2Cl)cc1` gave p53null 39C kill 36%.
